Pf growth 48h: Primary qHTS for delayed death inhibitors of the malarial parasite plastid, 48 hour incubation; P. falciparum luciferase growth in erythrocytes, 48 h; Potency, µM (titrated, usually from 28.7 µM), without a hit: at the highest dose activity change, negative = inhibition, actives largely listed as inhibitors; hit rate 5.9% among 310,000; also: potency is read from the fitted curve at half-maximal effect; % is scaled to controls: 0 for no effect and ±100 for the full control effect
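First compound was added to culture medium, then infected red cells at 0.1% parasitemia and 2% hematocrit (final). After incubation at 37 C under 5% CO2, luciferase detection reagent was dispensed and light output recorded.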
Sm TGR inh: qHTS Assay for the Inhibitors of Schistosoma Mansoni Peroxiredoxins; Schistosoma mansoni thioredoxin glutathione reductase (TGR), Q962Y6; hit rate 3% among 360,000; AID 485364, 2010; Potency, µM (highest dose often 114 µM), for inactives: at the highest dose activity change, negative = inhibition, actives largely listed as inhibitors; purified TGR, DTNB reduction, TNB absorbance 405 nm; also: potency is read from the fitted curve at half-maximal effect; % is scaled to controls: 0 for no effect and ±100 for the full control effect; nearly all actives have a fitted effect of over 60% in size
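Kinetic colorimetric format: TGR-catalysed, NADPH-driven DTNB reduction monitored via TNB absorbance. Enzyme dispensed at 20 nM; compound exposure 15 min at room temperature before reaction start.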
Pf growth 96h: Primary qHTS for delayed death inhibitors of the malarial parasite plastid, 96 hour incubation | AID 504834, 2011 | P. falciparum luciferase reporter growth, 96 h | hit rate 6.9% among 320,000 | Potency, µM (series often up to 28.7 µM), inactives show top-dose activity change, negative = inhibition, usual class: inhibitors; also: potency is read from the fitted curve at half-maximal effect; % is scaled to controls: 0 for no effect and ±100 for the full control effect
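Delayed-death screen, second-generation endpoint: infected erythrocytes, 2% hematocrit, 0.05% parasitemia final; 96 hours at 37 C, 5% CO2; luciferase detection reagent; luminescence decrease equals reduced growth.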
CHX counter: Cycloheximide Counterscreen for Small Molecule Inhibitors of Shiga Toxin. cell reporter, cycloheximide protein synthesis inhibition counterscreen. max response, %. AID 2314, 2010. hit rate 12% among 300,000; in the data active = max response mostly above about 13%, no sharp cut-off; inactive = mostly below about 14%; also: read at 38.3 µM for the half of the compounds with a filed dose; 0% is about no effect
Shiga inhibitor: A qHTS for Small Molecule Inhibitors of Shiga Toxin; hit rate 9.2% among 290,000; inhibition, % at 38.7 µM; Vero cells, Shiga toxin protein synthesis inhibition reporter; in the data active = inhibition mostly above about 28%, no sharp cut-off; inactive = mostly below about 43%; also: 0% is about no effect
NS1 function inh: qHTS Assay for Inhibitors of Influenza NS1 Protein Function. Potency, µM (highest dose often 46.1 µM), without a hit: at the top dose activity, positive = more growth. hit rate 0.4% among 270,000; calls by dose curve; also: potency is read from the fitted curve at half-maximal effect; actives are rising curves; nearly all actives have a fitted effect of over 50% in size
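Recovery from NS1-induced slow growth read by OD600 in budding yeast switched to galactose assay medium (pH 6.0, -URA) at 1:100 dilution. Compound 23 nl per well; the matching strain lacking NS1 serves as control.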
Active calls of the source: *; i = inactive; ? = inconclusive; · = no result given. The list is not random: actives were taken first. Their share in the collection is about 21%. Unless noted, calls follow the shape of the dose curve; as a rule, active = well fitted curve in the direction sought with a large enough effect; inconclusive = small, poorly fitted or top-dose-only effect, or another doubt; inactive = no such curve, though single readings can be large; an effect the other way counts as inactive or inconclusive.

SMILES	Pf growth 48h	Sm TGR inh	Pf growth 96h	CHX counter	Shiga inhibitor	NS1 function inh
Cn1cc(CCCC(=O)NCc2ccc(F)cc2)c2ccccc21	?	?	2.1µM*	-4	3	-13%
CCOC(=O)c1ccc(NC(=O)CCc2c(C)nc3c(c(C)nn3C)c2C)cc1	·	-10%	·	·	·	·
Cc1c(C(=O)O)nc(/C=C\C(=O)O)[nH]c1=O	·	·	·	·	·	-2%
COCc1cc(CN(C)C(=O)c2oc3c(F)cccc3c2C)[nH]n1	11%	-7%	13µM*	24*	13	-12%
CN(C)CCN1C(=O)c2ccccc2C1=O	29%	0%	35%	·	·	·
CCOc1cc(NC(=O)c2cccs2)c(OCC)cc1NC(=O)c1ccccn1	0%	-2%	?	-2	9	1%
CCCCCCc1cc2cc(S(=O)(=O)c3ccc(F)c(Cl)c3)c(=O)oc2cc1O	?	-6%	?	-1	-14	-6%
CCOc1ccccc1NC(=O)CCNC(=O)Cn1ccc2ccccc2c1=O	-8%	4%	-2%	-1	-5	-7%
CC(=O)Nc1ccc(N/C=C/C(=O)C(C)(C)C)cc1	10%	-3%	·	18*	39*	-3%
COC(=O)c1ccc(COc2ccc(F)cc2)o1	41%	-6%	?	28*	53*	3%
Cc1cc(C)n(CC(=O)N/N=C/c2ccc([N+](=O)[O-])s2)n1	?	-26%	14%	-2	41	·
CCOc1ccc(OCCC(=O)Nc2cccc(S(=O)(=O)N3CCCC3)c2)cc1	?	3%	15µM*	·	·	·
COc1cc(C2NC(=O)N(C)C(C)=C2C(=O)OCc2ccccc2)cc(Br)c1O (stereo unspecified)	-5%	-5%	-2%	-1	1	-1%
C/C(=N\NC(=O)c1cccc(S(=O)(=O)Nc2ccccc2Cl)c1)c1ccco1	13%	-10%	-12%	2	2	?
Nc1ncc(O)c(N)n1	·	·	·	2	-4	·
CCOC(=O)Cn1c(S(=O)(=O)Cc2ccc(Cl)cc2)nc(-c2ccccc2)c1-c1ccccc1	?	-12%	10µM*	-1	-2	12%
CN1CCN(CC(=O)Nc2c(C(=O)C3CC3)oc3ccccc23)CC1	-6%	12%	30%	-2	-2	-1%
COc1ccc(CNCc2ccc(C(=O)O)s2)cc1	·	-26%	·	·	·	·
COc1ccc(OC)c(NC(=O)c2c(NCc3cccs3)sc3c2CCCCC3)c1	·	40µM*	·	·	·	·
CCOC(=O)c1scc(-c2ccc(C)cc2)c1S(=O)(=O)Nc1ccc(OC)c(Cl)c1	·	-15%	·	·	·	·
Nc1ccccc1C#CC(=O)c1ccccc1	?	0.5µM*	3%	-1	-2	-68%
Cc1cc2nc(C)n(CCCNC(=O)Nc3ccc(C#N)cc3)c2cc1C	10µM*	-10%	4%	-5	-17	-5%
COc1ccc(OC)c(NC(=O)CSc2nc3ccccc3c(=O)n2CCC(=O)NC2CCCCC2)c1	·	7%	·	·	·	·
Cc1ccc(C)c(S(=O)(=O)N2CCN(C(=O)CCc3c[nH]c4ccccc34)CC2)c1	?	-7%	?	·	·	·
Nc1nnc(-c2cccc([N+](=O)[O-])c2)s1	2%	8%	?	8	-9	-4%
SMILES	Pf growth 48h	Sm TGR inh	Pf growth 96h	CHX counter	Shiga inhibitor	NS1 function inh
Clc1ccc(CSc2ncccn2)cc1	64%	12%	·	32*	43*	-1%
COc1ccc(C2=NN(c3ccc(C(=O)O)cc3)C(c3ccc(OC)c(OC)c3)C2)cc1 (stereo unspecified)	70%	-4%	52%	39*	53*	19%
Cc1cc(OCc2cc(C(=O)N(C)CC3CCOCC3)no2)cc(C)c1Cl	-6%	-20%	?	35*	46*	-2%
CC(NC(=O)CC12CC3CC(CC(C3)C1)C2)C(=O)O (stereo unspecified)	7%	0%	9.3µM*	-4	-1	6%
COc1cccc2sc(N(C)c3ccccc3)nc12	·	26%	-6%	61*	86	-21%
O=C(Cn1c(O)c(/C=C2\C=Nc3ccccc32)sc1=O)Nc1ccc2c(c1)OCO2	20%	1%	81%	29*	-7	-3%
COc1cc2nc(NC(=O)c3ccco3)sc(=O)c2cc1OC	1%	-2%	13%	1	14	2%
CCOC(=O)N1CCN(c2cc(=O)n(C3CCCCC3)c(=O)[nH]2)CC1	-6%	10%	?	0	-3	2%
Cc1cccc(C(=O)NNc2ncnc3c2cnn3-c2ccc(C)cc2C)c1	·	-3%	·	·	·	·
CCCC(=O)NC(c1ccco1)c1cc([N+](=O)[O-])c2cccnc2c1O (stereo unspecified)	?	28µM*	15%	10	-7	·
C/C(=N\NC(=O)c1ccc(Cn2cc(Br)cn2)o1)c1ccc(NC(=O)c2ccoc2C)cc1	?	-10%	?	39*	65*	-16%
Cc1cccc(Oc2nc(-c3ccncc3)nc3ccccc23)c1	1.7µM*	-2%	1.5µM*	1	-13	-32%
COc1ccccc1OCC(=O)Nc1cc(C(F)(F)F)ccc1-n1cncn1	9.3µM*	0%	?	·	·	·
CCOc1ccc(NC(=O)c2ccccn2)cc1	-42%	8%	-33%	7	-15	-4%
Cc1cc(C)c(/C=N/n2c(C)cc(C)c(C#N)c2=O)c(C)c1	?	9%	10µM*	-4	-6	-12%
O=C1CCCc2nc3c(cc21)C(O)Oc1c-3ccc2ccccc12 (stereo unspecified)	180%	1%	i	49*	65*	·
CCCCCCCOc1ccc(C(=O)Nc2cccnc2)cc1	39%	-1%	2%	1	·	4%
CCN(CC(=O)NCc1ccc(Cl)cc1)C(=O)c1ccc(C#N)cc1	-13%	-11%	4%	3	-2	-2%
COc1ccc(NC(=O)Cn2c(=O)n(-c3cccc(C)c3)c(=O)c3c2c2cc(C)ccc2n3C)cc1Cl	·	-11%	·	·	·	·
CN(c1ccc(C(=O)NC2CC2)cc1)S(=O)(=O)c1ccccc1	4.7µM*	-14%	·	11	-9	-3%

Screening data (PubChem BioAssay)
